NPR2 activator: GC-B (human) receptor activation; HEK293-GC-B cells, CNP EC30, cGMP TR-FRET; 0% at EC30 CNP, 100% saturating CNP; activation, % at 10 µM; actives 0.11% (n = 370,000);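 active = activation at 10 µM reaching about 35% in either raw or pattern-adjusted values, limit read from the data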
Target sequence (P20594 whole entry, looked up): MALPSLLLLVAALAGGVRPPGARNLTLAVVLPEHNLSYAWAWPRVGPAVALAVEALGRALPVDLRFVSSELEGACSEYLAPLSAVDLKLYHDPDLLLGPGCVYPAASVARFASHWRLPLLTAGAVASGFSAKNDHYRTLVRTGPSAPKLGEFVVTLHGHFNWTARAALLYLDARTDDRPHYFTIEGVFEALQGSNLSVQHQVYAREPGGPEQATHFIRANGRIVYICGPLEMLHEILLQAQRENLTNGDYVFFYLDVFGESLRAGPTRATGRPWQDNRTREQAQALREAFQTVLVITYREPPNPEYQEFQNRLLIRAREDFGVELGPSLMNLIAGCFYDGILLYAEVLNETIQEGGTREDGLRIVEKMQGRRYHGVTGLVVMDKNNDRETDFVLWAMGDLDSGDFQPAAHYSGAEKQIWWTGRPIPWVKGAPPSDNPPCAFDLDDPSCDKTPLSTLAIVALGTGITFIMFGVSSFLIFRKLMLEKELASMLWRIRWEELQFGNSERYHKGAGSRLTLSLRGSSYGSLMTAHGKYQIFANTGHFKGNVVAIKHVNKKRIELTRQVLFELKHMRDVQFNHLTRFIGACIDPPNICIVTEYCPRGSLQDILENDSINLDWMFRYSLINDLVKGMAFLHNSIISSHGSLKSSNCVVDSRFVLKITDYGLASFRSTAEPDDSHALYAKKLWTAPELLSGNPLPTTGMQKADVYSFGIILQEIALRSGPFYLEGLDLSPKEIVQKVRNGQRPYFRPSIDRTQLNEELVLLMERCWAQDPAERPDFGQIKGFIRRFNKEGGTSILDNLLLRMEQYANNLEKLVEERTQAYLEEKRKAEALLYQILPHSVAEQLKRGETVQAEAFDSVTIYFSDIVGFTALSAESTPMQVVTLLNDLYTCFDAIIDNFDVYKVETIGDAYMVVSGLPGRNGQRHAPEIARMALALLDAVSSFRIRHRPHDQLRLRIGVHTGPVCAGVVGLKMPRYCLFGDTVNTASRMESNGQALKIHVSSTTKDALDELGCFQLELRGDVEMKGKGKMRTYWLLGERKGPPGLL
HSF1 inh: HSF1 inhibition; NIH3T3-HGL HSE-luciferase, MG132-induced, luminescence 8 h; active compounds read low; activity change, negative = inhibition, % at 7.5 µM (by protocol); actives 0.77% (n = 300,000); AID 2098;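 active = more than half of replicate wells show activity change below -50%, luminescence cut by over half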;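 also: luciferase reports HSF-1 transcriptional activity via heat shock element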
HSF1 activator: increases HSF-1 driven luciferase reporter signal. actives 1.7% (n = 300,000). activation, % at 9 µM. NIH3T3-HGL HSF-1 luciferase reporter, MG132, 8 h; 100% = twice DMSO control signal;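 active = mean replicate activation of at least 50% with a set share of replicates each reaching 50%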
DYRK1A inh: blocks rat Dyrk1A kinase activity | actives 0.43% (n = 310,000) | inhibition, % at 12.5 µM | ADP-Glo luminescence, NFATc1 peptide | Q63470; in the data active = inhibition above about 50%
aDG glyco up: alpha-DG glycosylation activation | Pro5-aDG cells, alpha-DG glycosylation AlphaScreen (IIH6); 0% Pro5, 100% B10-LARGE cell signal | activation, % at 10 µM | actives 0.22% (n = 360,000) | AID 624168;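 active = activation of at least 8% versus controls, or a plate z-score of at least 8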;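 also: Pro5 are CHO cells carrying HIG-tagged alpha-DG that lacks glycosylation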
GC-A act: GC-A (human) enzyme activation; activation, % at 10 µM; AID 1671463; P16066; actives 0.14% (n = 370,000); HEK293 GC-A cells, cGMP TR-FRET, EC30 ANP; 0% at EC30 ANP, 100% saturating ANP; in the data active = activation above about 40%
ADP-Glo artifact: counter-screen for Dyrk1A inhibitors: ADP-Glo luciferase artifacts. AC50, µM (series often up to 12 µM). 1,300 tested, under 10 active. ADP-Glo luciferase artifact assay, no Dyrk1A, luminescence. shares compounds with DYRK1A inh;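 active = fitted half-maximal dose AC50 no more than ten times the top valid tested dose, with luminescence dropping as dose rises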
aDG conf: confirmation of alpha dystroglycan glycosylation activators; shares compounds with aDG glyco up; actives 17% (n = 600); AID 651671; Pro5-aDG cells, alpha-DG glycosylation, IIH6 AlphaLISA; scaled to LARGE-overexpressing B10 cells as 100%; activation, % at 10 µM (by protocol);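 active = activation of at least 7% in one or more replicates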;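 also: cells exposed to compound for two days before detection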
A number is an active result; 0 = inactive; - = no result given. Only some compounds are listed: those with a hit (about 2.5% of all), similar ones and a draw of the others.

SMILES	NPR2 activator	HSF1 inh	HSF1 activator	DYRK1A inh	aDG glyco up	GC-A act	ADP-Glo artifact	others
Cc1ccc(S(=O)(=O)N2CCN(C(=O)COC(=O)Cc3ccccc3)CC2)c(C)c1	0	0	0	0	0	0	-
Cc1c(C(=O)C(=O)N2CCOCC2)c2ccccc2n1Cc1ccccc1	0	0	0	0	0	0	-
Cc1[nH]nc2ccc(-c3cncc(OC[C@@H](N)Cc4c[nH]c5ccccc45)c3)cc12	-	-	-	92	0	-	0
COP(=O)(OC)C1(Nc2ccc(C)cc2)CCCCC1	0	0	0	0	0	0	-
COc1ccc(SCC2CN(C)CCC2c2ccc(F)cc2)cc1 (stereo not given)	0	0	67.0	0	0	0	-
O=C1NCN(c2ccccc2)C12CCN(C(c1cc3ccccc3o1)c1nnnn1C1CCCCC1)CC2 (stereo not given)	0	-	-	-	8.4	0	-	aDG conf=0
CC1=NCCc2c1[nH]c1cc(O)ccc21	0	-	-	79	0	0	0
O=C1C2CCCN2C(c2ccc(Cl)c(Cl)c2)N1c1ccccn1 (stereo not given)	0	0	0	0	7.0	0	-	aDG conf=0
C[C@]12CCC3C(CC[C@H]4C[C@H](O)[C@H](O)C[C@]34C)C1CC[C@@H]2O (stereo not given in full)	0	-	-	0	0	0	-
CCC1(C2=NCCN2)Cc2ccccc2O1 (stereo not given)	0	-	-	0	0	0	-
CNC(=O)Oc1ccccc1OC(C)C	0	-	-	0	0	0	-
N#C/C(=C\c1ccc(O)cc1)C(=O)O (tested in a mixture with another compound)	0	-	-	79	0	0	0
O=c1[nH]c(=O)n(-c2ccccc2)c(O)c1/C=C1/C(c2ccccc2)=Nc2ccccc21	0	0	0	61	0	0	0
CN1C(=O)/C(=C/c2cccn2-c2ccc3ccccc3c2)C(=O)NC1=S	0	0	0	0	0	0	-
COC(=O)C1=C(c2ccc3ccccc3c2)C[C@@H]2CC[C@H]1N2C(=O)NCc1ccc(C(F)(F)F)cc1	0	-	-	0	0	0	-
COc1ccc2c3c1OC1C(=O)CC[C@@]4(O)[C@@H](C2)N(CC2CC2)CC[C@]314 (stereo not given in full)	0	-	-	0	0	0	-
COc1cc2c(cc1OC)-c1c3c(cc4c1[C@@H](C2)N(C)CC4)OCO3	0	0	0	66	0	0	0
COC(=O)C1=C(c2ccc(F)cc2OCc2ccccc2)C[C@@H]2CC[C@H]1N2C(=O)NC1CC1	0	-	-	55	0	0	0
O=C1Nc2ccc(Br)cc2C(c2ccccc2Cl)=NC1O (stereo not given)	0	0	0	0	0	0	-
CN1CCN(c2nc([N+](=O)[O-])nn2C)CC1	0	0	0	0	25	0	-	aDG conf=0
NC(=S)c1cn(C2OC(CO)C(O)C2O)c2ncnc(N)c12 (stereo not given)	0	-67	0	95	0	0	0
C1=NCCc2c1[nH]c1ccccc21	0	0	0	0	0	0	-
COc1ccc2c3c([nH]c2c1)C(C)=NCC3	0	0	0	86	0	0	0
C/C1=C\[C@@H](C)C/C=C/[C@H]2[C@@H]3O[C@]3(C)[C@@H](C)[C@H]3[C@H](Cc4c[nH]c5ccccc45)NC(=O)[C@]32C(=O)/C=C/C(=O)[C@@H]1O	-	0	110.7	0	0	-	-
OCC12COC3c4ccccc4C(OC1)N32 (stereo not given)	0	0	0	0	0	0	-
SMILES	NPR2 activator	HSF1 inh	HSF1 activator	DYRK1A inh	aDG glyco up	GC-A act	ADP-Glo artifact	others
CCn1nc(/C=C/c2ccccc2)nc2c(=O)n(C)c(=O)nc1-2	0	-	-	50	0	0	0
C[C@@H]1CN([C@@H](C)CO)C(=O)CCCn2nncc2CO[C@H]1CN(C)C(=O)Oc1ccc2ccccc2c1	0	-	-	-	0	0	-
COC1=CC(=O)OC(CCc2ccc3c(c2)OCO3)C1 (stereo not given)	0	-	-	0	0	0	-
COc1cc(/C=C/C(=O)c2c(O)n(CCc3ccccc3)c(=O)[nH]c2=O)ccc1O	0	0	0	0	0	0	-
CCC(=NCCc1c[nH]c2ccccc12)c1c(O)n(C)c(=O)n(C)c1=O	0	0	0	0	5.0	0	-	aDG conf=0
COC(=O)C1=COC(C)C2CN3CCc4c([nH]c5cc(OC)ccc45)C3CC12 (stereo not given)	0	-	-	-	0	0	-

Screening results as filed in PubChem.
